In PMC5540273 (PLoS ONE, 2017):

Columns and labels:
Conditions in all cases: concentration: 1 μM,replicates: in singlicate; n = 1
[1] = test system: T1, HASPIN
T1 construct: gene GSG2

[2] = test system: HCK
[3] = test system: HIPK1
[4] = test system: HIPK2
[5] = test system: HIPK3
[6] = test system: HPK1
[7] = test system: HUNK
[8] = test system: ICK
[9] = test system: IGF1R
[10] = test system: HIPK4
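Note: KINOMEscan kinase panel screen.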

Q: `O=C1NCCc2[nH]c(-c3ccncc3)cc21` was tested. Which “%Inh” value [1] did it give?
A: 100%

Q: What about the “%Inh” value [2] of the same compound?
A: 20%

Q: What about the “%Inh” value [3] of the same compound?
A: 91.5%

Q: What about the “%Inh” value [4] of the same compound?
A: 97.2%

Q: What about the “%Inh” value [5] of the same compound?
A: 95.5%

Q: What about the “%Inh” value [6] of the same compound?
A: 7%

Q: What about the “%Inh” value [7] of the same compound?
A: 0%

Q: What about the “%Inh” value [8] of the same compound?
A: 29%

Q: What about the “%Inh” value [9] of the same compound?
A: 0%

Q: Which “%Inh” value [1] does the source give for `C[C@@H](Oc1cc(-n2cnc3cc(-c4cnn(C)c4)ccc32)sc1C(N)=O)c1ccccc1Cl` [GSK580432] here?
A: 0%

Q: And the “%Inh” value [2]?
A: 64%

Q: And the “%Inh” value [3]?
A: 20%

Q: And the “%Inh” value [4]?
A: 0%

Q: What about the “%Inh” value [5] of the same compound?
A: 4%

Q: And the “%Inh” value [10]?
A: 1%

Q: What about the “%Inh” value [6] of the same compound?
A: 91.3%

Q: And the “%Inh” value [7]?
A: 0%

Q: What about the “%Inh” value [8] of the same compound?
A: 0%

Q: What about the “%Inh” value [9] of the same compound?
A: 0%

Q: What does the source list for `Cc1ccc(C(=O)Nc2ccc(Oc3ccc4nc(NC(=O)C5CC5)cn4c3)c(F)c2)c(=O)n1-c1ccccc1`?
A: %Inh [1]: 0%; %Inh [2]: 96.6%; %Inh [3]: 29%; %Inh [4]: 0%; %Inh [5]: 0%; %Inh [10]: 72%; %Inh [6]: 56%; %Inh [7]: 22%; %Inh [8]: 0%; %Inh [9]: 0%

Q: Which “%Inh” value [1] does the source give for `COc1ccc(Nc2nccc(N3CCC(NC(=O)c4cccc(C#N)c4)C3)n2)cc1` (centres unmarked) [GSK1379730] here?
A: 6%

Q: And the “%Inh” value [2]?
A: 5%

Q: And the “%Inh” value [3]?
A: 0%

Q: What about the “%Inh” value [4] of the same compound?
A: 0%

Q: And the “%Inh” value [5]?
A: 0%

Q: What about the “%Inh” value [10] of the same compound?
A: 2%

Q: What about the “%Inh” value [6] of the same compound?
A: 42%

Q: What about the “%Inh” value [7] of the same compound?
A: 0%

Q: What about the “%Inh” value [8] of the same compound?
A: 0%

Q: What about the “%Inh” value [9] of the same compound?
A: 0%

Q: For `Cc1ccn2nc(-c3ccc(F)cc3)c(-c3ccncc3)c2c1.Cl` [GW457859], which “%Inh” value [1] is on record?
A: 32%

Q: What about the “%Inh” value [2] of the same compound?
A: 10%

Q: What about the “%Inh” value [3] of the same compound?
A: 0%

Q: What about the “%Inh” value [4] of the same compound?
A: 0%

Q: And the “%Inh” value [5]?
A: 0%

Q: What about the “%Inh” value [10] of the same compound?
A: 0%

Q: And the “%Inh” value [6]?
A: 12%

Q: And the “%Inh” value [7]?
A: 52%

Q: And the “%Inh” value [8]?
A: 0%

Q: And the “%Inh” value [9]?
A: 0%

Q: With `C[C@@H]1CNc2c(sc3ccc4nc(-c5ccncc5)ccc4c23)C(=O)N1` as the compound, how does the “%Inh” value [1] read?
A: 70%

Q: What about the “%Inh” value [2] of the same compound?
A: 21%

Q: What about the “%Inh” value [3] of the same compound?
A: 37%

Q: And the “%Inh” value [4]?
A: 3%

Q: What about the “%Inh” value [5] of the same compound?
A: 4%

Q: What about the “%Inh” value [10] of the same compound?
A: 0%

Q: And the “%Inh” value [6]?
A: 0%

Q: And the “%Inh” value [7]?
A: 7%

Q: And the “%Inh” value [8]?
A: 0%

Q: What about the “%Inh” value [9] of the same compound?
A: 0%

Q: What does the source list for `CCN1CCN(CCCC(=O)Nc2n[nH]c3nc(-c4ccc(O)cc4)c(Br)cc23)CC1` [SB-731579]?
A: %Inh [1]: 0%; %Inh [2]: 0%; %Inh [3]: 75%; %Inh [4]: 57%; %Inh [5]: 0%; %Inh [10]: 0%; %Inh [6]: 8%; %Inh [7]: 0%; %Inh [8]: 93.3%; %Inh [9]: 0%

Q: What does the source list for `OCCn1cc(-c2cnc3nnn(Cc4ccc5ncccc5c4)c3n2)cn1`?
A: %Inh [1]: 0%; %Inh [2]: 25%; %Inh [3]: 6%; %Inh [4]: 0%; %Inh [5]: 0%; %Inh [10]: 3%; %Inh [6]: 0%; %Inh [7]: 0%; %Inh [8]: 0%; %Inh [9]: 0%

Q: Which results are given for `CNC(=O)c1ccccc1Nc1nc(Nc2cccc(CS(C)(=O)=O)c2)ncc1C.O=CO` [GSK1520489]?
A: %Inh [1]: 52%; %Inh [2]: 99.2%; %Inh [3]: 93.5%; %Inh [4]: 88%; %Inh [5]: 92.7%; %Inh [10]: 97.2%; %Inh [6]: 96.8%; %Inh [7]: 0%; %Inh [8]: 20%; %Inh [9]: 90.7%

Q: What does the source list for `COC(=O)c1cccc(NC(=O)NC2CCN(c3ccnc(Nc4cc(OC)c(OC)c(OC)c4)n3)C2)c1` (centres unmarked) [GSK1379767]?
A: %Inh [1]: 15%; %Inh [2]: 5%; %Inh [3]: 0%; %Inh [4]: 0%; %Inh [5]: 6%; %Inh [10]: 0%; %Inh [6]: 72%; %Inh [7]: 0%; %Inh [8]: 0%; %Inh [9]: 3%

Q: `CN1CCN(CCNc2nc3cc(Oc4ccc(NC(=O)Nc5cc(C(F)(F)F)ccc5F)cc4)ccc3[nH]2)CC1.Cl.Cl` [GW768504] was tested. Which “%Inh” value [1] did it give?
A: 0%

Q: And the “%Inh” value [2]?
A: 11%

Q: What about the “%Inh” value [3] of the same compound?
A: 19%

Q: And the “%Inh” value [4]?
A: 0%

Q: And the “%Inh” value [5]?
A: 0%

Q: What about the “%Inh” value [10] of the same compound?
A: 66%

Q: What about the “%Inh” value [6] of the same compound?
A: 3%

Q: And the “%Inh” value [7]?
A: 41%

Q: And the “%Inh” value [8]?
A: 0%

Q: What about the “%Inh” value [9] of the same compound?
A: 0%

Q: What does the source list for `N#Cc1cccc(C(=O)NC2CCN(c3ccnc(Nc4ccc(F)cc4)n3)C2)c1` (centres unmarked) [GSK1379708]?
A: %Inh [1]: 0%; %Inh [2]: 0%; %Inh [3]: 0%; %Inh [4]: 3%; %Inh [5]: 0%; %Inh [10]: 0%; %Inh [6]: 40%; %Inh [7]: 7%; %Inh [8]: 0%; %Inh [9]: 0%

Q: How did the “%Inh” value [1] turn out when `Nc1nccc(-c2ccc3c(N)n[nH]c3c2)n1` [GSK1034945] was run?
A: 90.5%

Q: What about the “%Inh” value [2] of the same compound?
A: 0%

Q: What about the “%Inh” value [3] of the same compound?
A: 0%

Q: What about the “%Inh” value [4] of the same compound?
A: 0%

Q: What about the “%Inh” value [5] of the same compound?
A: 34%

Q: What about the “%Inh” value [10] of the same compound?
A: 34%

Q: What about the “%Inh” value [6] of the same compound?
A: 52%

Q: And the “%Inh” value [7]?
A: 0%

Q: What about the “%Inh” value [8] of the same compound?
A: 0%

Q: What about the “%Inh” value [9] of the same compound?
A: 0%

Q: Which “%Inh” value [1] does the source give for `COc1cccc(CNC(=O)NC2CCN(c3ccnc(Nc4cc(OC)c(OC)c(OC)c4)n3)C2)c1` (centres unmarked) [GSK1379765] here?
A: 11%

Q: What about the “%Inh” value [2] of the same compound?
A: 12%

Q: What about the “%Inh” value [3] of the same compound?
A: 0%

Q: And the “%Inh” value [4]?
A: 34%

Q: And the “%Inh” value [5]?
A: 36%

Q: What about the “%Inh” value [10] of the same compound?
A: 0%

Q: And the “%Inh” value [6]?
A: 38%

Q: And the “%Inh” value [7]?
A: 0%

Q: What about the “%Inh” value [8] of the same compound?
A: 13%

Q: What about the “%Inh” value [9] of the same compound?
A: 0%

Q: Which “%Inh” value [1] does the source give for `Cn1ccc2ncnc(Oc3ccc(NC(=O)Nc4cccc(C(F)(F)F)c4)c(Cl)c3)c21` here?
A: 0%

Q: What about the “%Inh” value [2] of the same compound?
A: 47%

Q: What about the “%Inh” value [3] of the same compound?
A: 26%

Q: What about the “%Inh” value [4] of the same compound?
A: 15%

Q: What about the “%Inh” value [5] of the same compound?
A: 0%

Q: And the “%Inh” value [10]?
A: 17%

Q: And the “%Inh” value [6]?
A: 39%

Q: And the “%Inh” value [7]?
A: 2%

Q: What about the “%Inh” value [8] of the same compound?
A: 0%

Q: And the “%Inh” value [9]?
A: 0%
